Measured values published in PubChem BioAssay.
Calls of active or inactive are those of the source. The rule behind the calls is not given here.

System: Aerobactin synthetase IucA (Klebsiella pneumoniae hvKP1)
Test: Biochemical IucA enzyme inhibition primary screen of the Spectrum library (AID 1346200);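 note: 100% = wells without compound and 0% = wells lacking enzyme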
Conditions: malachite green pyrophosphate, A620, at 8 µM, hits give low values

SMILES | activity remaining
CC(=O)O[C@@H]1C[C@@]2(C)C(CC[C@@H]2C(C)=O)C2CCC3=CC(=O)CC[C@]3(C)C21 (stereo partly specified) | 88.2% (inactive)
NC(=O)N/N=C/c1ccc([N+](=O)[O-])o1 | 94.6% (inactive)
CN(C)C(=N)N=C(N)N | 120% (inactive)
C[C@]12CCC(=O)C=C1CCC1C2[C@@H](O)C[C@@]2(C)C1CC[C@]2(O)C(=O)CO (stereo partly specified) | 113% (inactive)
O=C(O)c1cn(C2CC2)c2cc(N3CCNCC3)c(F)cc2c1=O | 77.6% (inactive)
COC(=O)C1=CO[C@@H](C)[C@@H]2CN3CC[C@]4(C(=O)Nc5ccccc54)C3CC12 (stereo partly specified) | 121% (inactive)
Cc1ncc([N+](=O)[O-])n1CCO | 75.6% (inactive)
CCCc1cc(OC)c2c(c1)OCO2 | 106% (inactive)
COC1=CC(=O)C[C@@H](C)[C@]12Oc1c(Cl)c(OC)cc(OC)c1C2=O | 115% (inactive)
S=c1ccss1 | 84.5% (inactive)
Nc1c2ccccc2nc2ccccc12 | 118% (inactive)
NC(N)=NCCN1CCCCCCC1 | 104% (inactive)
CC(CN(C)C)CN1c2ccccc2Sc2ccccc21 (stereo unspecified) | 101% (inactive)
CC(=O)OC1CCC2(C)C3CC(=O)C4(C)C(CC5OC6(CCC(C)CO6)[C@@H](C)C54)C3CC[C@H]2C1 (stereo partly specified) | 102% (inactive)
Cc1cc(O)c(C=O)c2c1C(=O)Oc1c(COC(=O)/C=C/C(=O)O)c(O)c(C(=O)O)c(C)c1O2 | 93.9% (inactive)
O=C1CC[C@]23/C=C/C(=O)NCCCCNCCCNC(=O)/C=C/c4ccc(c2c4)O[C@@H]3C1 | 117% (inactive)
